Source: PubChem BioAssay
These entries were drawn from the full list.
aSyn UTR act – Activators working through SNCA 5'UTR binding (MLPCN); alpha-synuclein 5'UTR reporter, activators screen; activity score, % (tested at 7.5 µM), hits read low; 300,000 tested, 7.1% active; in the data active means activity score below about -60%
Each line names hits and unclear results; the compound was inactive in the other large screens.

Cc1nc2cc(-c3ccc(Cl)cc3)nn2c(C)c1CCC(=O)NC(C)c1ccc2c(c1)OCCO2 (stereo not given)	none
COc1ccc(-c2cc(C(=O)Nc3ccc(C(N)=O)cc3)c3ccccc3n2)cc1OC	aSyn UTR act -99
c1ccc(N2CCN(c3ccccc3)C2c2cccs2)cc1	aSyn UTR act -108
Cc1cc(C(=O)COC(=O)c2ccccc2O)c(C)n1Cc1cccs1	none
O=C(N/N=C/c1ccc(Br)cc1)c1ccc(Br)o1	aSyn UTR act -207
Clc1ccc(-c2nnc(-c3ccccc3Cl)o2)cc1	aSyn UTR act -82
COCc1cc(=O)n2[nH]c(-c3cccc(Br)c3)cc2n1	aSyn UTR act -75
COc1ccc(/C=N/NC(=O)c2cccc(NC(=O)c3ccccc3Cl)c2)cc1	aSyn UTR act -99.4
O=[N+]([O-])c1ccc(N2CCc3ccccc3C2)nc1	aSyn UTR act -66
CC(=O)c1cccc(OCc2cc(C(=O)N(C)Cc3cnccn3)no2)c1	aSyn UTR act -85
CN(C)/C=N/c1ncnc2c1cnn2-c1ccc(C(F)(F)F)cn1	aSyn UTR act -84
C=CCn1c(=N)n(CC(=O)c2cccc([N+](=O)[O-])c2)c2ccccc21	aSyn UTR act -77
Cc1nc2sc(C(=O)c3ccccc3)c(N)c2c(C)c1C	aSyn UTR act -67.8
O=C(NC(=S)Nc1ccccc1[N+](=O)[O-])c1ccccc1	aSyn UTR act -136
Cc1nc(Nc2nc(-c3ccccc3)cc(=O)[nH]2)nc2ccccc12	aSyn UTR act -120
Cc1ccc(-c2nn(-c3ccccc3)cc2/C=N/n2c(-c3ccncc3)n[nH]c2=S)cc1	aSyn UTR act -85.9
COc1ccc(Br)cc1/C=C/C(=O)Nc1ccc2ccccc2c1	aSyn UTR act -91.2
C/C(=C\c1ccc(N)cc1)c1nc2ccccc2[nH]1	aSyn UTR act -172
O=C(Nc1ccc(-n2ccc(C(F)(F)F)n2)cc1)c1cccs1	aSyn UTR act -176
Cc1cnc(NC(=O)CCc2ccccc2)s1	aSyn UTR act -382.6
CC(C)CNC(=O)c1cc(-c2ccco2)on1	aSyn UTR act -137
Nc1nc2ccc(C(=O)Nc3ccccc3)cc2s1	aSyn UTR act -129
c1cncc(CSc2ccc(-c3ccc4c(c3)OCO4)nn2)c1	aSyn UTR act -109
NC(=O)Cn1nnc(-c2ccc(NC(=O)c3ccc(F)cc3)cc2)n1	aSyn UTR act -72.8
C=CCSc1nnc(NC(=O)c2ccc(Cl)nc2)s1	aSyn UTR act -77
COc1ccc2oc(=O)c(C(=O)Nc3cccc(C)c3)cc2c1	aSyn UTR act -128
CCCOc1ccc(/C=N/NC(=O)CSc2ccccn2)cc1OC	aSyn UTR act -77
O=C1CCC(=O)N1c1ccc(-c2nc3ccccc3s2)cc1	aSyn UTR act -120
COc1ccc(C(=O)CN2C(=O)NC3(CCCCCC3)C2=O)cc1	aSyn UTR act -90
Cc1ccc(NC(=O)Cc2ccc(F)cc2)cc1	aSyn UTR act -81.0
CC(/C=C/c1ccccc1)=N\Nc1nc(C)cc(C)n1	aSyn UTR act -96
Cc1cc(=O)oc2c(C(=O)/C=C\c3cccs3)c(O)ccc12	aSyn UTR act -89.1
O=c1cc(/C=C/c2ccccc2)oc2ccccc12	aSyn UTR act -205
COc1ccc(/C=C2\SC(=O)N(CCNC(=O)CCS(=O)(=O)c3ccc(C)cc3)C2=O)cc1	aSyn UTR act -64
O=C(Nc1ccc(Cl)cc1Cl)C1=Cc2ccccc2OC1	aSyn UTR act -192
COc1cccc2oc3ccc(C#Cc4ccccn4)cc3c(=O)c12	aSyn UTR act -71.0
Cc1ccccc1Cn1nnc(-c2cccc(C(=O)O)c2)n1	aSyn UTR act -79
Cc1cccnc1Nc1nc(-c2ccc(O)cc2)cs1	aSyn UTR act -231
CCOc1cccc(-c2nnc3n2N=C(c2cc(OC)ccc2OC)CS3)c1	none
COc1ccc(Nc2cc(Nc3ccccc3)ncn2)cc1	aSyn UTR act -80.9
CCN(CC)CCNC(=O)c1ccc2c(c1NCCO)C(=O)c1ccccc1C2=O	none
c1coc(CSc2ncnc3c2oc2ccccc23)c1	aSyn UTR act -91
Cc1cccc(NC(=O)c2oc3c(c2C)C(=O)CC(C)(C)C3)n1	aSyn UTR act -83
O=C(NCc1ccco1)c1sc2ccccc2c1Cl	aSyn UTR act -114.2
COc1ccccc1C1=NOC(CN2C(=O)c3ccccc3S2(=O)=O)C1 (stereo not given)	aSyn UTR act -127
C=CCn1c(C)cc(C2=NNC(=NC(C)(C)C)SC2)c1C	none
COC(=O)/C(=C\c1ccc(O)cc1)c1nc2ccccc2[nH]1	aSyn UTR act -186
COc1ccccc1CNC(=O)CCCc1ccccc1	aSyn UTR act -69
C/C(=N\Nc1ccc([N+](=O)[O-])cc1)c1ccco1	aSyn UTR act -180
CC(C)(C)N1C(=O)c2ccc(C(=O)Nc3ccc(O)cc3)cc2C1=O	aSyn UTR act -87.2
O=C(CCl)NCc1cc(-c2ccc(Cl)cc2)no1	aSyn UTR act -65
COc1ccc(-c2nc(-c3ccc(C(=O)O)cc3)no2)cc1	aSyn UTR act -90
CCSc1nnc2c(n1)[nH]c1c(C)cccc12	aSyn UTR act -208.0
CCCCc1c(C)c(C#N)c2nc3ccccc3n2c1Cl	none
O=C(Nc1ccccn1)c1cc2cc([N+](=O)[O-])ccc2s1	aSyn UTR act -158.2
Cc1cccc(OCC(=O)Nc2cccc(O)c2)c1	aSyn UTR act -161.5
